These results are taken from PubChem BioAssay AID652042 (Broad Institute, 2013).

Each structure is given as a SMILES string. Out of some 1,100 compounds screened, about 350 (32%) were called active. These entries were drawn from the full list. Entries with a potency or affinity are not part of this list. Unmarked numbers belong to inactive results. No rule for the calls is given here.

A short description of the test: viability loss in CEM21 cells – cell-based, CellTiter-Glo luminescence, cherry-picked, cytotoxicity control for viral fusion inhibitor project, dose response (AID 652042). Conditions: CellTiter-Glo ATP luminescence, 24 h; series mostly up to 35 µM; activity change, negative = cytotoxicity: at the top concentration. On the technique in general: In ATP-based viability assays light output follows the ATP content of the culture.
As to `O=C1c2cccnc2C(Nc2ccc(S(=O)(=O)N3CCCCC3)cc2)N1Cc1ccccc1` (centres undefined), the “activity change, negative = cytotoxicity” value is -1.7%.
Then `CCc1ccc(C(=O)CN2C(=O)NC(C)(c3ccc(C)cc3)C2=O)cc1` (centres undefined), with -3.88%.
As for `Nc1ccc(S(=O)(=O)c2ccc(N3CCOCC3)c(N)c2)cc1`, the “activity change, negative = cytotoxicity” value was -0.149%.
To `CN(C)CC(=O)Nc1ccc2c(c1)[C@H]1C[C@H](CC(=O)NCc3cccc(F)c3)O[C@@H](CO)[C@H]1O2` belongs 3.37%; to `COc1ccc(OC)c(NC(=O)COc2ccc3c(c2)CCC3)c1`, -4.42%; to `Cc1ccc(C(C(=O)NC(C)(C)C)N(Cc2cccs2)C(=O)c2csnn2)cc1` (centres undefined), -7.49%.
Then `O=C(C[C@H]1C[C@@H]2c3cc(NS(=O)(=O)c4ccc(F)cc4)ccc3O[C@@H]2[C@H](CO)O1)NCCc1ccccc1`, with -9.09%.
Then `O=C(C[C@H]1C[C@H]2c3cc(NS(=O)(=O)c4ccc(F)cc4)ccc3O[C@H]2[C@@H](CO)O1)NCc1ccccc1F`, with -12.4%; and `O=C(C[C@@H]1C[C@H]2c3cc(NC(=O)C4CCOCC4)ccc3O[C@H]2[C@@H](CO)O1)NCc1ccccc1`, with 3.13%; and `O=C(C[C@@H]1C[C@@H]2c3cc(NC(=O)C4CCC4)ccc3O[C@@H]2[C@@H](CO)O1)NCc1ccc2c(c1)OCO2`, with -2.71%.
On to `COCCNC(=O)C[C@@H]1C[C@H]2c3cc(N(C)C)ccc3O[C@H]2[C@@H](CO)O1`, for which the “activity change, negative = cytotoxicity” value was -4.55%.
As for `O=C(C[C@H]1C[C@H]2c3cc(NC(=O)C4CCC4)ccc3O[C@H]2[C@H](CO)O1)NCc1ccc2c(c1)OCO2`, the “activity change, negative = cytotoxicity” value is -5.87%.
Then `CCOC(=O)[C@H]1[C@H]2COc3ccccc3[C@@H]2N2C(=O)c3c(C)cc(C)cc3NC(=O)[C@@]12C`, with -6.54%; and `O=C(C[C@@H]1C[C@@H]2c3cc(NC(=O)C4CCOCC4)ccc3O[C@@H]2[C@H](CO)O1)NCc1ccccc1F`, with -0.819%; and `Cc1ccc(S(=O)(=O)N(C)c2ccc(C(=O)N3CCN(Cc4ccc5c(c4)OCO5)CC3)cc2)cc1`, with -23%.
Then `CCC1(c2ccccc2)NC(=O)N(CC(=O)Nc2cc(S(=O)(=O)N3CCCCC3)ccc2OC(C)C)C1=O` (centres undefined), with 2.14%; and `c1ccc2c(c1)OCC(c1csc3ncnc(N4CCOCC4)c13)O2` (centres undefined), with -16.5%; and `COc1ccc([C@@H]2[C@@H]3C(=O)N(C(C)(C)C)C(=O)[C@@H]3[C@]3(CC(C)C)C(=O)N(c4ccccc4)C(=O)N23)cc1`, with -2.8%.
Then `CC12CC3CC(C)(C1)CC(C(=O)NCc1ccncc1)(C3)C2`, with -0.744%; and `CCS(=O)(=O)N[C@H]1CC[C@@H](CC(=O)NCc2ccc(Cl)cc2)O[C@@H]1CO`, with -7.14%.
Consider `CCc1ccc([C@H]2[C@@H]3C(=O)C[C@@H]4C(=O)N(Cc5ccccc5)C(=O)[C@@H]4[C@@H]3CN2S(=O)(=O)c2ccc(C)cc2)cc1`, for which the “activity change, negative = cytotoxicity” value was -8.07%.
To `CC(=O)c1c(O)cc2c3c1OC(C)(C)C1CCC(C)(CC31)O2` (centres undefined) belongs -10.6%; to `Cc1nc2ccccc2n1CC(=O)NCc1ccccc1`, -8.14%; to `CCS(=O)(=O)N1Cc2ccccc2CC1C(=O)NC(C)C12CC3CC(CC(C3)C1)C2` (centres undefined), -11.2%.
To `CCOC(=O)[C@@H]1[C@H]2COc3ccc(Br)cc3[C@@H]2N2C(=O)N(c3ccc(F)cc3)C(=O)[C@@]12C` belongs -19.4%; to `CCOC(=O)[C@@H]1[C@H]2COc3cc(OC)ccc3[C@H]2N2C(=O)N(c3cccc(F)c3)C(=O)[C@@]12C`, -1.64%.
On to `O=C(C[C@@H]1C[C@H]2c3cc(NC(=O)Nc4ccccc4)ccc3O[C@H]2[C@H](CO)O1)NCc1cccnc1`, for which the “activity change, negative = cytotoxicity” value was -0.189%.
Then `Cc1ccc(S(=O)(=O)N2CCN(S(=O)(=O)c3ccc(C)cc3)C2c2ccccc2)cc1`, with -6.37%.
To `c1ccc(CSc2nnc([C@@H]3CCCN3)o2)cc1` belongs -2.9%.
Then `O=C(C1CCCCC1)N1CCCC(c2nc3c(nnn3Cc3ccccc3)c(=O)[nH]2)C1` (centres undefined), with -0.473%; and `CCN(C[C@H]1N[C@@](C)(C(=O)OC)[C@H]2C(=O)N(Cc3ccccc3)C(=O)[C@@H]12)S(=O)(=O)c1ccc(C)cc1`, with -0.762%.
On to `CCN(C[C@H]1N[C@@](CC)(C(=O)OC)[C@H]2C(=O)N(Cc3ccccc3)C(=O)[C@@H]12)S(=O)(=O)c1ccc(C)cc1`, for which the “activity change, negative = cytotoxicity” value is -12.5%.
To `O=C(c1ccc(Cl)cc1)N1CCCCC(Sc2nnc(-c3ccc4c(c3)OCO4)o2)C1=O` (centres undefined) belongs -2.73%; to `Cc1cc(C)c(S(=O)(=O)N2CCN=C2c2ccccc2)cc1C`, -9.27%.
To `c1ccc2c(N3CCCCC3)ncnc2c1` belongs -7.9%; to `CC(C)[C@H](CN(N=O)[C@@H](Cc1ccccc1)CN(C)N=O)N(CCc1ccccc1)N=O`, -21.7%; to `Cc1ccccc1-n1c(=O)c2ccccc2n2cnnc12`, 2.85%.
Then `COc1ccc(NC(=O)C(=O)NCC2CCCN2S(=O)(=O)c2cccs2)cc1` (centres undefined), with -23.2%; and `COc1ccc(C(=O)NCCc2ccc(Cl)cc2)cc1S(=O)(=O)N1CCCCC1C` (centres undefined), with -24%.
For `O=C(CN(c1cc(C(F)(F)F)ccc1Cl)S(=O)(=O)c1ccccc1)NCc1cccnc1`, the “activity change, negative = cytotoxicity” value was -6.14%.
To `CC(C)(C)N1C(=O)[C@H]2[C@@H](c3ccc(Br)cc3)N3C(=O)N(c4ccccc4)C(=O)[C@@]3(C)[C@H]2C1=O` belongs -1.59%.
To `COc1ccc(Nc2ncc(C(=O)N3CCN(c4ccc(F)cc4)CC3)c3ccccc23)cc1` belongs -15.8%.
Then `CO[C@H]1CN(C)C(=O)c2cc(NC(=O)c3ccc(F)cc3)ccc2OC[C@H](C)N(C(=O)CN(C)C)C[C@@H]1C`, with -4.43%; and `COc1ccccc1OCC(=O)c1[nH]c(C)c(C(C)=O)c1C`, with -10.2%.
Consider `Cc1cccc2cc3c(N)c(C#N)sc3nc12`, for which the “activity change, negative = cytotoxicity” value was -1.38%.
Then `O=C1CCCc2c1[nH]c1ccc(Cl)cc21`, with 6.7% [at 16 µM].
`O=C(NNS(=O)(=O)c1ccc(F)cc1F)C1Cc2c(ccc3ccccc23)O1` (centres undefined): the “activity change, negative = cytotoxicity” value is -1.4%.
Then `Cc1ccc(S(=O)(=O)N(C)C[C@H]2Oc3cc(-c4cccc(F)c4)ccc3S(=O)(=O)N([C@H](C)CO)C[C@H]2C)cc1`, with -24.6%; and `COc1ccc(S(=O)(=O)Nc2ccc3c(c2)CC(=O)N([C@@H](C)CO)C[C@H](C)[C@H](CN(C)S(=O)(=O)c2ccc(C)cc2)O3)cc1`, with -4.93%.
Consider `C[C@@H]1CN([C@@H](C)CO)S(=O)(=O)c2ccc(-c3ccccc3)cc2O[C@H]1CN(C)S(C)(=O)=O`, for which the “activity change, negative = cytotoxicity” value was -14.9%.
Then `C[C@@H]1CN([C@H](C)CO)C(=O)c2cc(NC(=O)Nc3ccccc3)ccc2O[C@@H]1CN(C)S(=O)(=O)c1ccccc1`, with -5%.
Then `COc1ccc([C@@H]2[C@@H]3C(=O)N(C(C)(C)C)C(=O)[C@@H]3[C@]3(CC(C)C)C(=O)N(c4cccc(Br)c4)C(=O)N23)cc1`, with 1.72%; and `COc1ccc(Cn2nnnc2C(c2cc3cccc(C)c3[nH]c2=O)N2CCOCC2)cc1` (centres undefined), with -2.74%; and `COc1ccc(C(C(=O)NC2CCCC2)N(C(=O)c2ccoc2C)c2ccc(C)cc2)cc1` (centres undefined), with -24%.
To `O=C(NCc1ccco1)c1ccc(Cn2c(=O)c3ccccc3n(Cc3cccc(F)c3)c2=O)cc1` belongs 3.08%.
`CCC(=O)N(C)C(c1ccccc1Cl)c1nnnn1-c1c(C)cccc1C` (centres undefined): the “activity change, negative = cytotoxicity” value is -15.6%.
Regarding `O=C(Nc1ccc(CN2CCS(=O)(=O)CC2)cc1)c1ccc(C(F)(F)F)cc1`, the “activity change, negative = cytotoxicity” value was -21.8%.
To `CCCCCCOc1ccc(OC(=O)c2ccncc2)cc1` belongs -12.3%; to `C[C@@H]1CNC(=O)c2c(C(=O)N(C)Cc3ccccc3)ncn21`, -18.7%.
To `O=C1[C@H]2[C@@H](C3CC3)N3C(=O)CN(CC4CC4)C(=O)[C@@]3(Cc3ccccc3)[C@H]2C(=O)N1c1ccccc1` belongs 0.041%; to `CC1(C(=O)N/N=C/c2ccc3c(c2)OCO3)CC1(Br)Br` (centres undefined), 1.88%.
To `CC1(C(=O)N/N=C/c2cc3c(cc2Br)OCO3)CC1(Br)Br` (centres undefined) belongs -5.08%; to `COc1cc(/C=N/NS(=O)(=O)c2ccc(C)cc2)ccc1OCc1ccc(C(=O)O)cc1`, 4.25%; to `Cc1ccsc1/C=N/Nc1cccc(C(=O)O)c1`, -7.18%.
Take `CCCn1c(=S)[nH]c2cc(C(=O)N3CCCC(C(=O)OCC)C3)ccc2c1=O` (centres undefined): the “activity change, negative = cytotoxicity” value was -16.8%.
Then `Cc1cc(C(=O)CN2C(=O)c3ccccc3S2(=O)=O)c(C)n1CC1CCCO1` (centres undefined), with 7.48%.
To `O=C(NC1=NCCS1)C1COc2ccccc2O1` (centres undefined) belongs -11.6%.
In the case of `O=C(Nc1ccc(S(=O)(=O)N2CCCC2)cc1)c1ccc(CN2CCOCC2)cc1`, the “activity change, negative = cytotoxicity” value is -13.1%.
Then `COC(=O)c1ccc(NC(=O)c2ccc(CN3CCOCC3)cc2)cc1`, with -6.47%; and `O=S(=O)(c1ccc(Cl)cc1)N1CCCN(c2nc3ccc(Cl)cc3s2)CC1`, with -15.6%.
To `O=C(CC1C(=O)NCCN1Cc1cccc(F)c1)NC1CCCCC1` (centres undefined) belongs 0.283%; to `CC(C)(C)c1ccc(OCCC(=O)Nc2cccc(S(=O)(=O)N3CCOCC3)c2)cc1`, -11.4%; to `COc1ccc(NC(=O)Nc2ccc3c(c2)N(C)C(=O)CS3)cc1Cl`, -20.2%.
As for `CCOc1ccccc1N(C(=O)CNC(=O)c1ccco1)C(C(=O)NC1CCCC1)c1cccnc1` (centres undefined), the “activity change, negative = cytotoxicity” value was -6.89%.
To `CCOc1ccc(S(=O)(=O)NCc2ccncc2)cc1` belongs -16.8%.
To `O=C(C[C@@H]1C[C@H]2c3cc(NC(=O)C4CCOCC4)ccc3O[C@H]2[C@H](CO)O1)NCc1ccccc1F` belongs -1.23%.
To `CC(C)NC(=O)Nc1ccc2c(c1)C(=O)N([C@@H](C)CO)C[C@@H](C)[C@@H](CN(C)C(=O)CCC(F)(F)F)OCCCC[C@@H](C)O2` belongs -0.148%; to `CO[C@H]1CN(C)C(=O)c2cc(NC(C)=O)ccc2OC[C@@H](C)N(Cc2nccs2)C[C@H]1C`, -4.5%.
Take `COc1ccccc1NC(=O)N[C@@H]1C=C[C@H](CC(=O)NCc2ccc(Cl)c(Cl)c2)O[C@@H]1CO`: the “activity change, negative = cytotoxicity” value was -8.5%.
To `CC(NC(=O)CN(C)CC(=O)Nc1ccc(Cl)c(C(F)(F)F)c1)c1ccccc1` (centres undefined) belongs -20.4%.
As for `Cc1cccc(N2C(=O)N3[C@H](c4ccc(Br)cc4)[C@@H]4C(=O)N(C(C)(C)C)C(=O)[C@@H]4[C@]3(C)C2=O)c1`, the “activity change, negative = cytotoxicity” value was -2.6%.
On to `COc1cc2c(c(OC)c1OC)[C@@]1(c3ccccc3)CCCC[C@H]1[C@@H]2NC(=O)C(F)(F)F`, for which the “activity change, negative = cytotoxicity” value is -4.67%.
To `Cc1ccccc1OCCCCn1cnc2ccccc21` belongs -3.25% [at 16 µM].
To `CC[C@]1(C(=O)OC)[C@H]2C(=O)N(Cc3ccccc3)C(=O)[C@H]2[C@H]2CN=C(SCc3ccccc3)N21` belongs -11.6%.
